Mcl1 Bid PPI = Mcl-1/Bid interaction inhibition | Q07820 | TR-FRET Mcl-1/Bid-Dy647 peptide binding, 1536-well | inhibition, % at 21.7 µM | hit rate 0.97% among 220,000;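 active means compounds that cut the binding signal by more than half at the single screening dose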;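 further: His-tagged Mcl-1 with europium anti-His antibody binding Bid BH3 peptide; 0% = Mcl-1 plus peptide wells and 100% = peptide-only wells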
Target sequence (Q07820 whole entry, looked up): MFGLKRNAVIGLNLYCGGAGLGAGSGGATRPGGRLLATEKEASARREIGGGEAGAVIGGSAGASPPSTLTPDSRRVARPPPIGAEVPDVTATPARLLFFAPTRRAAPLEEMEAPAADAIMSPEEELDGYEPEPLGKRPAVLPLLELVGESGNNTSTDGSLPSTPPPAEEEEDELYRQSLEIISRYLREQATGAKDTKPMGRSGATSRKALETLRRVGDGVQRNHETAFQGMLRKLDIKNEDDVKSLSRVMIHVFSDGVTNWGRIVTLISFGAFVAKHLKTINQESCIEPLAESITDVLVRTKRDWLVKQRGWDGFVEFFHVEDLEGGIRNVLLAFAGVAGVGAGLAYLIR
Mcl-1 Bim block = disrupts Bim peptide binding to human Mcl-1. Q07820. Bead-based flow cytometry, Bim peptide-Mcl-1 binding. inhibition, % at 10 µM. hit rate 0.1% among 190,000; in the data active means inhibition above about 40%;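 further: 0% = no compound tracer wells and 100% = peptide blocker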
MCL1 BIM primary = inhibitors of human MCL1 binding to BIM-BH3 peptide; Q07820; GST-MCL1 / FITC-Bim-BH3 fluorescence polarization; inhibition, % at 10.9 µM; hit rate 0.68% among 320,000; AID 2057;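 active means inhibition above the mean inhibition of all tested compounds plus 3 SD, set per campaign, cut at about 40% in these data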;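 further: 0% = DMSO wells and 100% = unlabeled Bim-BH3 peptide control; higher means more loss of mP so more displacement of Bim peptide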
Mcl1-Noxa inh = Mcl-1/Noxa interaction inhibition; Q07820; TR-FRET Mcl-1/Noxa peptide binding, 2 h; inhibition, % at 21.7 µM; hit rate 1.5% among 220,000; AID 1022;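 active means compounds that cut the protein-peptide binding signal by more than 50% relative to plate controls in a single-dose test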;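 further: His-tagged Mcl-1 with rhodamine Noxa BH3 peptide and terbium anti-His antibody; 0% = Mcl-1 plus Noxa peptide wells and 100% = peptide-only wells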
TNF death inh = blocks TNF-alpha induced death of Jurkat FADD-/- cells; Jurkat FADD-/- TNF necroptosis rescue, ATP luminescence, 24 h; 0 = TNF only, 100 = no-TNF cells; activation (protection from cell death), % at 10 µM; hit rate 0.068% among 220,000;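 active means activation, meaning protection from cell death, of at least 50% relative to plate controls; inactive means activation below 50%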;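 further: necroptosis triggered by 40 ng/mL TNF-alpha added together with compound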
zVAD death inh = L929 zVAD cell death inhibition; L929 zVAD necroptosis rescue, ATP luminescence, 24 h; with zVAD 60 µM; viability rescue, % at 10 µM; hit rate 0.38% among 220,000; AID 1377;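 active means activation, scaled between plate controls, above about 75%, limit read from the data; inactive means activation under that limit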;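 further: 0% = zVAD with DMSO and 100% = DMSO alone without zVAD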
zVAD necrop conf = confirmed blocker of zVAD induced death in L929 cells. L929 zVAD-induced necroptosis rescue, ATP luminescence, 24 h. shares compounds with zVAD death inh. activation (protection from necroptosis), % at 10 µM. hit rate 16% among 760;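 active means mean protection from necroptosis of at least 50% over duplicate tests; inactive means mean protection below 50%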;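 further: 0% = cells with zVAD alone and 100% = vehicle cells without zVAD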
An asterisk follows results filed as active; nt = no result shown. Only some compounds are listed: those with a hit (about 2.4% of all), similar ones and a draw of the others.

SMILES | Mcl1 Bid PPI | Mcl-1 Bim block | MCL1 BIM primary | Mcl1-Noxa inh | TNF death inh | zVAD death inh | zVAD necrop conf
Cn1c(=O)cc(SCC(=O)Nc2ccccn2)c2ccccc21 | -29 | -3 | 8 | -13 | 11 | 81* | 2
COc1ccc(-c2cc(C(=O)NCCN3CCOCC3)no2)cc1OC | nt | nt | 4 | nt | nt | nt | nt
CCn1c(SCC(=O)Nc2nc(-c3ccc(C)cc3)cs2)nnc1-c1ccccc1 | 6 | -1 | 5 | -7 | -2 | 0 | nt
COc1ccc(C(=O)N2CCN(CCCc3ccccc3)CC2)cc1OC | nt | nt | -3 | nt | nt | nt | nt
Cc1cc(C)nc(SCC(=O)c2c(N)n(C)c(=O)n(C)c2=O)n1 | -29 | 0 | -4 | 15 | -3 | 76* | 0
CCC(C)NC(=O)c1csc2c1CCCCC2 (stereo not given) | -19 | -1 | 3 | 16 | -1 | 0 | nt
COc1ccc(-c2c(C)c3ccc(O)cc3oc2=O)cc1OC | nt | nt | -1 | nt | nt | nt | nt
Cc1n[nH]c(=O)c2c(NC(=O)CSc3nn(-c4ccccc4)c(=S)s3)oc(C)c12 | nt | nt | -1 | nt | nt | nt | nt
CCC(C)c1ccc(NC(=O)c2cccnc2)cc1 (stereo not given) | -10 | -1 | -2 | 27 | 0 | 0 | nt
N#CC(C(=O)c1ccco1)c1ccccn1 (stereo not given) | -14 | -3 | 6 | 7 | 20 | 81* | 56*
COc1cc(-c2cc(=O)c3c(O)c(OC)c(OC)cc3o2)cc(OC)c1O | -65 | nt | 17 | -11 | -16 | 77* | 10
COc1ccc(C)c2sc(N(CCCN(C)C)C(=O)c3ccc4c(c3)OCCO4)nc12 | nt | nt | -2 | nt | nt | nt | nt
N#C/C(=C(\O)c1ccco1)c1ccccn1 | -21 | 0 | 2 | -17 | 29 | 105* | 57*
O=c1cc(-c2cccnc2)oc2c1ccc1ccccc12 | -16 | nt | 0 | 15 | -11 | 75* | 2
CCOC(=O)c1c(NC(=O)CN2CCN(C(=O)C3CCCO3)CC2)sc(C)c1C (stereo not given) | nt | nt | -5 | nt | nt | nt | nt
CCC(C)(C)n1nnnc1C(C(C)C)N(Cc1cccnc1)Cc1ccco1 (stereo not given) | -6 | 0 | -6 | 8 | 1 | -1 | nt
CCCCc1nnc(SC(C)C(=O)Nc2nccs2)n1C (stereo not given) | nt | nt | -15 | nt | nt | nt | nt
Cc1ccccc1NC(=O)CN1C(=O)S/C(=C\c2cccn2-c2cccc(C(=O)O)c2)C1=O | -21 | -4 | -5 | 16 | -1 | 0 | nt
O=C(Nc1ccc(NC(=O)c2ccccc2O)cc1)Nc1ccc(F)cc1F | -3 | nt | 1 | 15 | 10 | 78* | 33
CC(=O)Nc1ccc2nc(NC(=O)c3cccs3)sc2c1 | -47 | nt | 7 | 14 | -2 | -1 | nt
COCc1nc2ccccc2n1Cc1ccccc1 | -10 | 1 | -3 | -14 | 0 | -1 | nt
O=C(COC(=O)CCC(=O)c1ccc(F)cc1)Nc1ccccc1 | 28 | -2 | 4 | 14 | 0 | 1 | nt
Cc1csc(N/N=C\c2cccnc2)n1 | -21 | 0 | -3 | 28 | 10 | 88* | 8
CCOc1ccc(CCN2CN(C3CCCCC3)CNC2=S)cc1OCC | -59 | nt | 3 | 10 | 1 | -1 | nt
Cc1ccc(C(=O)Nc2cccc(C(F)(F)F)c2)cc1Nc1cnccn1 | -14 | nt | 3 | -11 | 0 | 82* | 70*
SMILES | Mcl1 Bid PPI | Mcl-1 Bim block | MCL1 BIM primary | Mcl1-Noxa inh | TNF death inh | zVAD death inh | zVAD necrop conf
CCOc1ccc(S(=O)(=O)N2CCCC(C(=O)NC3CCCC3)C2)cc1 (stereo not given) | nt | nt | 8 | nt | nt | nt | nt
CN(C)C=Nc1ncc2c3ccccc3n(CCN(C)C)c2c1C#N | -22 | -7 | 11 | 16 | 1 | 91* | 39
CCCCN(C)CCCNC(=O)/C=C1\Sc2ccccc2NC1=O | -16 | -3 | 6 | 19 | 5 | 75* | 24
Cc1ccc(C)c(NC(=O)CN(C)C(=O)c2ccc(S(=O)(=O)N3CCCCCC3)cc2)c1 | nt | nt | -11 | nt | nt | nt | nt
CC1CCN(CCOc2ccccc2-c2ccccc2)CC1 | 28 | 0 | 3 | 19 | 5 | 0 | nt
COc1cc(NC(=S)Nc2ccccn2)c(OC)cc1Cl | -47 | -4 | 12 | 3 | 1 | 79* | 7
Cc1cccc(N=C2CSC(=O)N2)c1 | -1 | -24 | 6 | 3 | 4 | 1 | nt
CN(C)C=NC(=O)/C(C#N)=C1\CCc2ccccc2N1 | 11 | 0 | -2 | 0 | 15 | 83* | 6
Cc1nc2ccccc2nc(=O)c1NNc1ccccc1 | -13 | -1 | nt | 13 | 5 | 76* | 3
Cn1nc(C(C)(C)C)cc1NC(=O)Nc1cc(Cl)cc(Cl)c1 | 7 | nt | 0 | 1 | 22 | 94* | 93*
COc1cc(/C=C2\SC(N)=NC2=O)cc(Cl)c1O | nt | nt | -52 | nt | nt | nt | nt
O=[N+]([O-])c1cc(NS(=O)(=O)c2ccc(Cl)nc2)ccc1Cl | nt | nt | -1 | nt | nt | nt | nt
O=c1cc(N2CCN(c3cccc(Cl)c3)CC2)[nH]c(=O)n1C1CCCCC1 | -13 | -1 | -2 | -2 | 32 | 81* | 44
CCOC(=O)C1=C(C)N(c2ccccc2)C(=O)/C1=C\c1cccs1 | -15 | 2 | -6 | 9 | 0 | 0 | nt
O=C(NC1CCCCC1)C(c1cccs1)N(C(=O)c1ccccn1)c1ccccc1 (stereo not given) | -1 | -7 | 2 | 4 | 1 | 0 | nt
O=C(CCl)N(c1ccccc1)C1CCCCC1 | 7 | -28 | -6 | 2 | -20 | 78* | 66*
COc1cccc(NC(=O)Nc2ccc(C(C)(C)C)cc2)c1 | -30 | -2 | nt | 3 | 2 | 79* | 8
C(=N\Nc1nc2ccccc2[nH]1)/c1ccc2c(c1)OCCO2 | -87 | nt | -9 | -60 | 3 | 82* | 7
CCOC(=O)c1ccc2[nH]c3c(c2c1)CCCC3O (stereo not given) | -4 | 0 | 1 | 0 | 7 | 76* | 41
Cc1ccc2c(c1)C(=C(C#N)C#N)C(=O)N2CCN1CCOCC1 | -63 | nt | 6 | -21 | 1 | 89* | 1
Cc1nn(CC(=O)Nc2ccc3c(c2)nc(CCN2CCCCC2)n3C)c(=O)c2ccccc12 | -20 | -3 | 3 | 20 | 6 | -1 | nt
O=C(CN1C(=O)c2cccnc2Oc2ccc(Cl)cc21)NC1CCCCC1 | nt | nt | 6 | nt | nt | nt | nt
CCOC(=O)c1cnn(-c2ccccc2)c1-c1ccncc1 | nt | nt | 2 | nt | nt | nt | nt
COc1ccc(CCNC(=O)CCNS(=O)(=O)c2ccc3c(c2)CCN3C(C)=O)cc1OC | 58* | -3 | 2 | -7 | 0 | 0 | nt
COc1cc(C=O)ccc1OCC(=O)Nc1ccc2c(c1)OCO2 | nt | nt | 5 | nt | nt | nt | nt
COc1ccccc1CC(=O)N(CCC1=CCCCC1)c1c(N)n(Cc2ccccc2)c(=O)[nH]c1=O | nt | nt | -4 | nt | nt | nt | nt
Cn1c(C(=O)NCCCN2CCCCCC2)cc2c(=O)n(C)c3ccccc3c21 | -5 | 3 | 7 | 35 | 3 | 83* | 39
O=C(CCl)Nc1cc(SCC(O)CO)cc([N+](=O)[O-])c1 (stereo not given) | -16 | 1 | nt | 7 | -12 | 81* | 77*
O=c1cc(N2CCN(c3ccccc3)CC2)[nH]c(=O)n1C1CCCCC1 | -14 | -1 | -3 | 15 | 21 | 81* | 26

Screening data: PubChem BioAssay, several laboratories
